{
  "source": "the supplement of paper PMC3334620",
  "note": "The full ranking holds about 33,000 sequences; the median of “E-score (-0.5 to 0.5)” is about -0.016, and the highest 2% start at about 0.32. The list comes from a sample in which the highest values are over-represented; it also holds similar and randomly drawn sequences.",
  "data": [
    {"target": "T1, Stp1 (UniProt B3LFK1)", "T1 sequence": "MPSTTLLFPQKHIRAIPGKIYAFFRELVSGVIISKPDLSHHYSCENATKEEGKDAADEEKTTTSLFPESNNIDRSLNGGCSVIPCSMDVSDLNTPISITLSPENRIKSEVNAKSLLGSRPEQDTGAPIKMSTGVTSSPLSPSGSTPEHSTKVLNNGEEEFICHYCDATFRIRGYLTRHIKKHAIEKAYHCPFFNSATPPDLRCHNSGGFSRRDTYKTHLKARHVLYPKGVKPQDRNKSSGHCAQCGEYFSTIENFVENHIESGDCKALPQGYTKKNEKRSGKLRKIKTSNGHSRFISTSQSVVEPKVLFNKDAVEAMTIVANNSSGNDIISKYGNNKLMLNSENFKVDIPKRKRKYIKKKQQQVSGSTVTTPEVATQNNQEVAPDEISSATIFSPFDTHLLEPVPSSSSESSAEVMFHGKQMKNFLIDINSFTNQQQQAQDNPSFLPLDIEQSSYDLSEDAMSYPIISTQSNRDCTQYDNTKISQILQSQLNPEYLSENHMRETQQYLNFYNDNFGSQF", "assay": "PBM E-score (8-mer binding enrichment) (E-score (-0.5 to 0.5)); higher = stronger / more preferred TF binding", "conditions": "protein concentration: 200 nM; construct: GST-full length", "method_in_brief": "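Detection of bound protein used fluorescent anti-GST, with scans normalised by masliner. The proteins were GST-tagged yeast transcription factors applied at about 100-200 nM to universal all-10-mer Agilent arrays made double-stranded by primer extension. Each ungapped eight-base word, pooled with its reverse complement, was scored with an E-score from the Universal PBM Analysis Suite.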", "values": [
      {"sequence": "AGTATATA", "PBM E-score": 0.363},
      {"sequence": "AGAACGGA", "PBM E-score": 0.102},
      {"sequence": "GATATATA", "PBM E-score": 0.314},
      {"sequence": "AATGTGGC", "PBM E-score": 0.158},
      {"sequence": "GGGCGAAC", "PBM E-score": 0.0424},
      {"sequence": "AGCCAGCA", "PBM E-score": -0.297},
      {"sequence": "GGTGGTGA", "PBM E-score": -0.125},
      {"sequence": "GAGATATC", "PBM E-score": 0.0576},
      {"sequence": "GGCTGAAA", "PBM E-score": 0.103},
      {"sequence": "CATTTTGG", "PBM E-score": 0.114},
      {"sequence": "AAAGTCTG", "PBM E-score": -0.115},
      {"sequence": "TCCGCAGA", "PBM E-score": -0.0849},
      {"sequence": "CGAACGTA", "PBM E-score": -0.0114},
      {"sequence": "GAGCTCTA", "PBM E-score": -0.101},
      {"sequence": "AACGCTCC", "PBM E-score": -0.122},
      {"sequence": "AGGCACAA", "PBM E-score": 0.288},
      {"sequence": "CGGTGCAG", "PBM E-score": -0.0834},
      {"sequence": "GCCGTGCC", "PBM E-score": 0.487},
      {"sequence": "AAAACCTA", "PBM E-score": 0.0597},
      {"sequence": "CATGCGGG", "PBM E-score": 0.0548},
      {"sequence": "CCCGTTCC", "PBM E-score": -0.00751},
      {"sequence": "GGCGCGAC", "PBM E-score": 0.36},
      {"sequence": "CAGCGCCA", "PBM E-score": 0.0346},
      {"sequence": "GGCACCGA", "PBM E-score": 0.356},
      {"sequence": "CCCTCGTA", "PBM E-score": -0.0643},
      {"sequence": "GTCTAAGA", "PBM E-score": 0.0284},
      {"sequence": "CCGCGGTC", "PBM E-score": -0.0134},
      {"sequence": "ACGTTCCG", "PBM E-score": -0.106},
      {"sequence": "CGGCTCAC", "PBM E-score": 0.213},
      {"sequence": "CGAAGTGA", "PBM E-score": 0.00778},
      {"sequence": "AGCCCACT", "PBM E-score": -0.203},
      {"sequence": "ATTGATTG", "PBM E-score": 0.178},
      {"sequence": "AGCGTTTA", "PBM E-score": -0.127},
      {"sequence": "GTTCTGTA", "PBM E-score": 0.0215},
      {"sequence": "CTGCGGTA", "PBM E-score": 0.0752},
      {"sequence": "CGGCACAG", "PBM E-score": 0.398},
      {"sequence": "CCTTTCCG", "PBM E-score": 0.0145},
      {"sequence": "GCTCTCGA", "PBM E-score": -0.144},
      {"sequence": "AACCTATG", "PBM E-score": 0.053},
      {"sequence": "CGGCGTAG", "PBM E-score": 0.335},
      {"sequence": "CGCCGTAA", "PBM E-score": 0.418},
      {"sequence": "CGCAAGTC", "PBM E-score": -0.309},
      {"sequence": "GCTCAGAA", "PBM E-score": 0.00512},
      {"sequence": "CCTCGGAA", "PBM E-score": -0.0641},
      {"sequence": "CAAAGGCA", "PBM E-score": 0.184},
      {"sequence": "CCCGCCGC", "PBM E-score": 0.332},
      {"sequence": "GTGCCGAA", "PBM E-score": 0.322},
      {"sequence": "AGAACGCT", "PBM E-score": -0.11},
      {"sequence": "AGCCAAAC", "PBM E-score": 0.00731},
      {"sequence": "CCACCTAG", "PBM E-score": -0.373},
      {"sequence": "CAGCGGCA", "PBM E-score": 0.3},
      {"sequence": "ATCGTCTG", "PBM E-score": 0.0798},
      {"sequence": "CTCGGTTA", "PBM E-score": -0.119},
      {"sequence": "GAAGCGCA", "PBM E-score": -0.0259},
      {"sequence": "GCGCCCAA", "PBM E-score": 0.119},
      {"sequence": "CAAGAGCC", "PBM E-score": 0.21},
      {"sequence": "GAGACAGA", "PBM E-score": -0.0347},
      {"sequence": "CGCGCGCC", "PBM E-score": 0.403},
      {"sequence": "CGCGGGCA", "PBM E-score": 0.175},
      {"sequence": "CTCGCGCC", "PBM E-score": 0.295},
      {"sequence": "CACCCAGA", "PBM E-score": -0.257},
      {"sequence": "CCGCGTGC", "PBM E-score": 0.329},
      {"sequence": "CATTGGAC", "PBM E-score": -0.155},
      {"sequence": "ACCTATCG", "PBM E-score": 0.0549},
      {"sequence": "CCGCCGCA", "PBM E-score": 0.402},
      {"sequence": "ACCCGAGA", "PBM E-score": -0.282},
      {"sequence": "GTGTAGCA", "PBM E-score": -0.202},
      {"sequence": "GGATGTGA", "PBM E-score": -0.084},
      {"sequence": "GCTTGCCA", "PBM E-score": -0.0643},
      {"sequence": "AGGCGTTA", "PBM E-score": 0.236},
      {"sequence": "ATTTATTA", "PBM E-score": 0.324},
      {"sequence": "CACGCGGG", "PBM E-score": 0.143},
      {"sequence": "AAGTAAGG", "PBM E-score": -0.0479},
      {"sequence": "CGTTGCTC", "PBM E-score": 0.0478},
      {"sequence": "CGAGCGGA", "PBM E-score": 0.114},
      {"sequence": "CTGCTTCA", "PBM E-score": -0.155},
      {"sequence": "AGGGCGCG", "PBM E-score": 0.369},
      {"sequence": "AGCGCGCC", "PBM E-score": 0.196},
      {"sequence": "GCTACACC", "PBM E-score": -0.0559},
      {"sequence": "CACGGCGG", "PBM E-score": 0.417},
      {"sequence": "AGGGTCGC", "PBM E-score": 0.0437},
      {"sequence": "ACGCACGA", "PBM E-score": 0.237},
      {"sequence": "CCTAAGCC", "PBM E-score": -0.355},
      {"sequence": "ACTACGGA", "PBM E-score": -0.0355},
      {"sequence": "ATTTGGAA", "PBM E-score": 0.0474},
      {"sequence": "AGAGGCAC", "PBM E-score": 0.366},
      {"sequence": "CCGTGGGA", "PBM E-score": 0.047},
      {"sequence": "CAGCGATC", "PBM E-score": -0.127}
    ]}
  ]
}
